Here are results for 31 sequences from the supplement of paper PMC12645437, “Orthogonal IMiD-Degron Pairs Induce Selective Protein Degradation in Cells” (ACS Chemical Biology, 2025).

For the test, the target named is T1, CRBN, Q96SW2.
T1 chain: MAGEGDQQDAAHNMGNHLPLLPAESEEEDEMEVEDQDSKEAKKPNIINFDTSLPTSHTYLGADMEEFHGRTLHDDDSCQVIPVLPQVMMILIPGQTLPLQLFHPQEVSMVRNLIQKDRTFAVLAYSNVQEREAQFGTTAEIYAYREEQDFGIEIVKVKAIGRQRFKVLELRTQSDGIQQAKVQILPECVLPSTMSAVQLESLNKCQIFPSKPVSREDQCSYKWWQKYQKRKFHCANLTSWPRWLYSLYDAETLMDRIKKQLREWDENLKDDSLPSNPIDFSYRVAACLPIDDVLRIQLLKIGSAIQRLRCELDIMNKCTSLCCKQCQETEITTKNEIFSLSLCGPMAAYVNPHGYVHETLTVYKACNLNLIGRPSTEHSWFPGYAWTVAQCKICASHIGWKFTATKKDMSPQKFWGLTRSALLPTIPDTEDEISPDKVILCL
Kind of test: log2 fold change of degron read counts, EGFP-low vs EGFP+ sorted cells (limma voom), compound-induced degradation; higher = more compound-induced degradation of the degron-EGFP fusion; degrons are variants of IKZF1/3 zinc finger 2; compound dose not given here. The following applies: Jurkat, 18 h.

Where [1] appears, read: compound: compound 19 (5-tert-butyl-thalidomide).
Setting [2] is: compound: compound 22 (5-morpholino-thalidomide).
The mark [3] stands for this setting: compound: compound 33 (diphenyl IMiD analogue).

In all, about 8,300 sequences were measured (“log2 fold change of degron read counts, EGFP-low vs EGFP+ sorted cells (limma voom), compound-induced degradation”: median about -1.1, highest 2% from about 3.2 on). The entries come from a sample that favours the highest values as a whole.
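Further: pooled lentiviral library of zinc finger degron-EGFP fusions in mCherry-positive Jurkat cells, FACS-sorted after compound exposure, with degron abundance counted by next-generation sequencing.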

Regarding FICEICGRMFTQKGNLLRHIKL [46F_47I_49E_50I_52G_53R_54M_55F_67L_, Q9UKT9], the “log2 fold change of degron read counts” value reads like this: under setting [1], -2.48; under setting [2], -1.85; under setting [3], -0.238; (compound: thalidomide) -0.738.

In the case of FSCPICGATFTQKGNLLRHIKL [46F_47S_49P_50I_52G_53A_54T_55F_67L_, Q9UKT9], the “log2 fold change of degron read counts” value is 2.78 under setting [1], 2.14 under setting [2], 2.34 under setting [3] and 1.5 (compound: thalidomide).

For the sequence FVCPICGATFTQKGNLLRHIKL [46F_47V_49P_50I_52G_53A_54T_55F_67L_, Q9UKT9], the “log2 fold change of degron read counts” value is -0.613 under setting [1], 1.74 under setting [2], 1.8 under setting [3] and 2.23 (compound: thalidomide).

As for FRCPICGATFTQKGNLLRHIKL [46F_47R_49P_50I_52G_53A_54T_55F_67L_, Q9UKT9], the “log2 fold change of degron read counts” value was -0.752 under setting [1], -0.483 under setting [2], 1.07 under setting [3] and 1.12 (compound: thalidomide).

On to FCCPICGATFTQKGNLLRHIKL [46F_47C_49P_50I_52G_53A_54T_55F_67L_, Q9UKT9], for which the “log2 fold change of degron read counts” value runs as follows: under setting [1], 1.51; under setting [2], 1.82; under setting [3], 2.36; (compound: thalidomide) 2.09.

On to FFCPICGATFTQKGNLLRHIKL [46F_47F_49P_50I_52G_53A_54T_55F_67L_, Q9UKT9], for which the “log2 fold change of degron read counts” value reads like this: under setting [1], 2.81; under setting [2], 3.61; under setting [3], 1.65; (compound: thalidomide) 1.35.

Turning to FQCPICGATFTQKGNLLRHIKL [46F_47Q_49P_50I_52G_53A_54T_55F_67L_, Q9UKT9], the “log2 fold change of degron read counts” value is, setting by setting: under setting [1], 0.717; under setting [2], 2.74; under setting [3], 2.33; (compound: thalidomide) 3.56.

FMCPICGATFTQKGNLLRHIKL [46F_47M_49P_50I_52G_53A_54T_55F_67L_, Q9UKT9]: the “log2 fold change of degron read counts” value runs as follows: under setting [1], -1.31; under setting [2], 0.0387; under setting [3], 2.08; (compound: thalidomide) 1.34.

In the case of FACPICGATFTQKGNLLRHIKL [46F_47A_49P_50I_52G_53A_54T_55F_67L_, Q9UKT9], the “log2 fold change of degron read counts” value by setting is: under setting [1], 3.39; under setting [2], 1.82; under setting [3], 1.17; (compound: thalidomide) 0.639.

For FGCPICGATFTQKGNLLRHIKL [46F_47G_49P_50I_52G_53A_54T_55F_67L_, Q9UKT9], the “log2 fold change of degron read counts” value under setting [1] came out at 3.46, the “log2 fold change of degron read counts” value under setting [2] was 2.4, the “log2 fold change of degron read counts” value under setting [3] came out at 2.17 and the “log2 fold change of degron read counts” value (compound: thalidomide) worked out at 1.08.

Take FNCPICGATFTQKGNLLRHIKL [46F_47N_49P_50I_52G_53A_54T_55F_67L_, Q9UKT9]: the “log2 fold change of degron read counts” value is 1.88 under setting [1], 0.692 under setting [2], 1.59 under setting [3] and 0.652 (compound: thalidomide).

Consider FKCPICGATFTQKGNLLRHIKL [46F_47K_49P_50I_52G_53A_54T_55F_67L_, Q9UKT9], for which the “log2 fold change of degron read counts” value reads like this: under setting [1], -1.47; under setting [2], -2.7; under setting [3], -2.3; (compound: thalidomide) -1.17.

Take FICPICGATFTQKGNLLRHIKL [46F_47I_49P_50I_52G_53A_54T_55F_67L_, Q9UKT9]: the “log2 fold change of degron read counts” value by setting is: under setting [1], -1.06; under setting [2], 1.53; under setting [3], 1.48; (compound: thalidomide) 1.86.

FECPICGRRFTQKGNLLRHIKL [46F_47E_49P_50I_52G_53R_54R_55F_67L_, Q9UKT9]: the “log2 fold change of degron read counts” value is -0.662 under setting [1], -1.27 under setting [2], 0.491 under setting [3] and 2.58 (compound: thalidomide).

As for FRCPQCGADFTQKGNLLRHIKL [46F_47R_49P_50Q_52G_53A_54D_55F_67L_, Q9UKT9], the “log2 fold change of degron read counts” value is -3.08 under setting [1], -3.48 under setting [2], -0.625 under setting [3] and -1.35 (compound: thalidomide).

With LCCNQCGFCCTQKGNLLRHIKL [46L_47C_49N_50Q_52G_53F_54C_55C_67L_, Q9UKT9], the “log2 fold change of degron read counts” value was -1.92 under setting [1], -2.67 under setting [2], -1.9 under setting [3] and -2 (compound: thalidomide).

As to FDCDICGAFFTQKGNLLRHIKL [46F_47D_49D_50I_52G_53A_54F_55F_67L_, Q9UKT9], the “log2 fold change of degron read counts” value reads like this: under setting [1], -1.35; under setting [2], -2.45; under setting [3], -1.91; (compound: thalidomide) -1.7.

As for LMCEICGFKCTQKGNLLRHIKL [46L_47M_49E_50I_52G_53F_54K_55C_67L_, Q9UKT9], the “log2 fold change of degron read counts” value reads like this: under setting [1], 0.00993; under setting [2], -0.209; under setting [3], 0.918; (compound: thalidomide) 1.45.

As for FHCNQCGHMFTQKGNLLRHIKL [46F_47H_49N_50Q_52G_53H_54M_55F_67L_, Q9UKT9], the “log2 fold change of degron read counts” value was -2.28 under setting [1], -2.39 under setting [2], -2.58 under setting [3] and -2.2 (compound: thalidomide).

FWCPICGATFTQKGNLLRHIKL [46F_47W_49P_50I_52G_53A_54T_55F_67L_, Q9UKT9]: the “log2 fold change of degron read counts” value under setting [1] came to 2.22, the “log2 fold change of degron read counts” value under setting [2] was found to be 3.57, the “log2 fold change of degron read counts” value under setting [3] was 1.64 and the “log2 fold change of degron read counts” value (compound: thalidomide) was 0.523.

Regarding FLCPICGATFTQKGNLLRHIKL [46F_47L_49P_50I_52G_53A_54T_55F_67L_, Q9UKT9], the “log2 fold change of degron read counts” value under setting [1] is -1.02, the “log2 fold change of degron read counts” value under setting [2] is -0.515, the “log2 fold change of degron read counts” value under setting [3] came out at 1.48 and the “log2 fold change of degron read counts” value (compound: thalidomide) is 1.68.

Turning to FYCPICGATFTQKGNLLRHIKL [46F_47Y_49P_50I_52G_53A_54T_55F_67L_, Q9UKT9], the “log2 fold change of degron read counts” value is, setting by setting: under setting [1], 3.2; under setting [2], 3.57; under setting [3], 2.42; (compound: thalidomide) 1.16.

Take FQCDICGATFTQKGNLLRHIKL [46F_47Q_49D_50I_52G_53A_54T_55F_67L_, Q9UKT9]: the “log2 fold change of degron read counts” value is -0.685 under setting [1], 1.86 under setting [2], 0.81 under setting [3] and 3.25 (compound: thalidomide).

With FLCDICGATFTQKGNLLRHIKL [46F_47L_49D_50I_52G_53A_54T_55F_67L_, Q9UKT9], the “log2 fold change of degron read counts” value by setting is: under setting [1], -1.67; under setting [2], -1.74; under setting [3], -0.434; (compound: thalidomide) -0.565.

For FGCNICGATFTQKGNLLRHIKL [46F_47G_49N_50I_52G_53A_54T_55F_67L_, Q9UKT9], the “log2 fold change of degron read counts” value under setting [1] turned out to be 0.0778, the “log2 fold change of degron read counts” value under setting [2] was determined as 1.89, the “log2 fold change of degron read counts” value under setting [3] is 1.52 and the “log2 fold change of degron read counts” value (compound: thalidomide) turned out to be 0.109.

As for FQCNICGATFTQKGNLLRHIKL [46F_47Q_49N_50I_52G_53A_54T_55F_67L_, Q9UKT9], the “log2 fold change of degron read counts” value by setting is: under setting [1], -0.501; under setting [2], 1.47; under setting [3], 1.42; (compound: thalidomide) 3.87.

With FCCDICGATFTQKGNLLRHIKL [46F_47C_49D_50I_52G_53A_54T_55F_67L_, Q9UKT9], the “log2 fold change of degron read counts” value worked out at 0.685 under setting [1], 1.05 under setting [2], 1.24 under setting [3] and 0.177 (compound: thalidomide).

FYCNICGATFTQKGNLLRHIKL [46F_47Y_49N_50I_52G_53A_54T_55F_67L_, Q9UKT9]: the “log2 fold change of degron read counts” value reads like this: under setting [1], 0.426; under setting [2], 2.67; under setting [3], 0.933; (compound: thalidomide) -0.961.

With FTCPICGATFTQKGNLLRHIKL [46F_47T_49P_50I_52G_53A_54T_55F_67L_, Q9UKT9], the “log2 fold change of degron read counts” value turned out to be 0.225 under setting [1], 2.5 under setting [2], 2.28 under setting [3] and 2.88 (compound: thalidomide).

As for FECPICGATFTQKGNLLRHIKL [46F_47E_49P_50I_52G_53A_54T_55F_67L_, Q9UKT9], the “log2 fold change of degron read counts” value under setting [1] was determined as 0.0819, the “log2 fold change of degron read counts” value under setting [2] was -0.536, the “log2 fold change of degron read counts” value under setting [3] was found to be 1.91 and the “log2 fold change of degron read counts” value (compound: thalidomide) came out at 2.9.

As for FDCPICGATFTQKGNLLRHIKL [46F_47D_49P_50I_52G_53A_54T_55F_67L_, Q9UKT9], the “log2 fold change of degron read counts” value reads like this: under setting [1], 1.59; under setting [2], 0.119; under setting [3], 1.11; (compound: thalidomide) 1.68.
